The subject of experiment [1] is XIP peptide (Xip251-270) binding. As to the kind of experiment: XIP fragment 251-270 binding compounds – biochemical, small-molecule microarray, fluorescence 635/667 nm, 0.1 µg/mL protein, primary screen (AID 1182). Particulars: fluorescent protein binding, 635 nm, higher = more signal, called active from +8 up or from −8 down.
The test system of another experiment is XIP peptide (Xip251-270). As to the kind of experiment: compounds binding XIP fragment 251-270 – biochemical, small-molecule microarray, fluorescence 635/667 nm, 0.5 µg/mL protein, primary screen (AID 1183). Particulars: fluorescence 635 nm, higher = more signal.
Experiment [2] in a line: blood-stage malaria parasite viability loss – strain 3D7, DAPI fluorescence, 100 nL, primary screen (AID 1184).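 Note: parasites grown inside human red blood cells in medium with human serum.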 The following applies: P. falciparum 3D7 growth, 3 d, higher = more signal.
Experiment [3] deals with Homeobox protein Hox-A13 (Mus musculus) (UniProt Q62424). As to the kind of experiment: disruptors of Hoxa13 oligonucleotide interaction – biochemical, fluorescence polarization, labeled oligonucleotide, primary screen (AID 1185). Particulars: Hoxa13:DNA binding, 15 min, higher = more signal, called active from +8 up or from −8 down. (Polarisation of emitted light reports the rotation of a fluorescent probe.)
Chain of Homeobox protein Hox-A13 (Mus musculus) (Q62424 whole entry, looked up): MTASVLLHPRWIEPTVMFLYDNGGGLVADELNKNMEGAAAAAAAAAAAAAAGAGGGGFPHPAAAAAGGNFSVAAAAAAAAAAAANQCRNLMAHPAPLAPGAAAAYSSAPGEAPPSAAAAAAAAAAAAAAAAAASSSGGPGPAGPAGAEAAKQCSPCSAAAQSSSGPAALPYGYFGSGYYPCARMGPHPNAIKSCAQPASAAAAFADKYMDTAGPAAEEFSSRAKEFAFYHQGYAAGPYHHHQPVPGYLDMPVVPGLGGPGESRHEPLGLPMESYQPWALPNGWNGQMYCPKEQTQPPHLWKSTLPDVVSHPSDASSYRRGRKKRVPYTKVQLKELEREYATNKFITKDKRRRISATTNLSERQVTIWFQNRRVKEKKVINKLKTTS

A short description of experiment [4]: blockers of DNA damage checkpoint Chk1 activation – imaging, HeLa, hydroxyurea, phospho-Chk1 antibody, percent positive cells, primary screen (AID 1186). The following applies: hydroxyurea-induced phospho-Chk1 immunofluorescence imaging, higher = more signal.
Experiment [5] can be described thus: blockers of DNA damage checkpoint Chk1 activation – imaging, HeLa, hydroxyurea, phospho-Chk1 nuclear intensity, primary screen (AID 1187). The following applies: hydroxyurea-induced phospho-Chk1 immunofluorescence imaging, higher = more signal.

Calls of active or inactive are those of the source. Unless noted, the rule behind the calls is not given here.

In the case of `Cc1ccc(S[C@]2(C(=O)NCC(C)C)CC(=O)N(Cc3ccccc3)[C@@H]2c2ccc(CO)cc2I)cc1`, the values for the composite z-score (in experiment [1]; in the experiment on XIP peptide (Xip251-270)) were 0.0656 (inactive) and 0.292, respectively. The z-score in experiment [2] was -0.769; in experiment [3], -3.29 (inactive); in experiment [4] it was 0.292 (inactive); in experiment [5], 0.556 (inactive).
On to `O=C1N(CCS(=O)(=O)c2ccccc2)Cc2ccccc2[C@H]2OC(c3ccc(OCCCO)cc3)=N[C@@]12CCS(=O)(=O)c1ccccc1`, for which the composite z-score is 2.05 (inactive) in experiment [1] and 0.81 with XIP peptide (Xip251-270). The z-score in experiment [2] was -2.09; in experiment [3], -0.483 (inactive); in experiment [4], -0.44 (inactive); in experiment [5], -0.346 (inactive).
As for `C=CCNC(=O)[C@@H]1[C@H]2C(=O)O[C@H](c3ccccc3)[C@H](c3ccccc3)N2[C@H](c2ccc(O)cc2)[C@@]12C(=O)N(C(=O)OCCOC)c1ccccc12`, the composite z-score in experiment [1] is 2.55 (inactive); in the experiment with XIP peptide (Xip251-270) it was 0.525. The z-score in experiment [2] is -2.07; in experiment [3] it was -2.07 (inactive); in experiment [4], 0.209 (inactive); in experiment [5], 0.354 (inactive).
Regarding `O=C(CCN1CCOCC1)c1cccc(O)c1`, the composite z-score is 1.55 (inactive) in experiment [1] and 0.421 in the experiment with XIP peptide (Xip251-270). For the same molecule, the z-score in experiment [2] was -1.5; in experiment [3], -2.35 (inactive); in experiment [4], -0.111 (inactive); in experiment [5], 0.114 (inactive).
Regarding `CC(C)(C)OC(=O)CC[C@@]1(C(=O)O)N=C(c2ccc(OCCCO)cc2)O[C@@H]1c1ccccc1N=[N+]=[N-]`, the composite z-score is 1.37 (inactive) in experiment [1] and -0.333 in the experiment with XIP peptide (Xip251-270). Also, the z-score in experiment [2] was 0.603; in experiment [3], -5.2 (inactive); in experiment [4], -0.157 (inactive); in experiment [5], -0.51 (inactive).
Regarding `CN(C)CCCCCCNC(=O)[C@H]1C[C@H]2C(=O)N[C@@H](CCCCN)C(=O)N2[C@H]1c1ccc(O)cc1`, the results for the composite z-score (in experiment [1]; in the experiment with XIP peptide (Xip251-270)) were 5.07 (inactive) and 0.937, respectively. The z-score in experiment [2] is -0.511; in experiment [3], -0.281 (inactive); in experiment [4], -0.111 (inactive); in experiment [5], 0.501 (inactive).
Regarding `COc1ccc(CCNC(=O)[C@@]2(c3ccc([N+](=O)[O-])cc3)CC(=O)N(CC34CC5CC(CC(C5)C3)C4)[C@@H]2c2ccc(CO)cc2)cc1`, the composite z-score in experiment [1] is 0.349 (inactive); with XIP peptide (Xip251-270), 0.735. Moreover, the z-score in experiment [2] is -1.79; in experiment [3], -2.31 (inactive); in experiment [4], -0.42 (inactive); in experiment [5] it was -0.458 (inactive).
For `COC(=O)c1ccc(C(O)C2C=CC3C(=O)N(C)C(=O)C3N2NC(=O)OC(C)(C)C)o1` (centres undefined), the results for the composite z-score (in experiment [1]; with XIP peptide (Xip251-270)) were 3.49 (inactive) and 0.789, respectively. For the same molecule, the z-score in experiment [2] was 0.926; in experiment [3], -1.46 (inactive); in experiment [4] it was -0.0792 (inactive); in experiment [5], -0.0828 (inactive).
As for `CC(C)C(O)C1C=CC2C(=O)N(c3ccccc3)C(=O)C2N1Nc1ccc(C#N)cc1` (centres undefined), the composite z-score was 0.613 (inactive) in experiment [1] and 0.748 in the experiment with XIP peptide (Xip251-270). The z-score was 0.207 in experiment [2], -2.61 (inactive) in experiment [3], -0.877 (inactive) in experiment [4] and -0.419 (inactive) in experiment [5].
In the case of `COCCOC(=O)N1C(=O)[C@@]2(c3cc(C#CCNC(N)=O)ccc31)[C@H](C(=O)N1CCN(c3ncccn3)CC1)[C@H]1C(=O)O[C@H](c3ccccc3)[C@H](c3ccccc3)N1[C@@H]2c1ccccc1OCCO`, the composite z-score was 1.56 (inactive) in experiment [1] and 0.588 with XIP peptide (Xip251-270). Also, the z-score is -2.4 in experiment [2], -1.39 (inactive) in experiment [3], 0.197 (inactive) in experiment [4] and 0.886 (inactive) in experiment [5].
With `CC(C)C(=C=CC[C@H](O)c1cccc(OCCO)c1)C[C@H](O)COCc1ccccc1`, the composite z-score in experiment [1] was 0.31 (inactive); in the experiment with XIP peptide (Xip251-270), -0.376. Moreover, the z-score in experiment [2] is -1.49; in experiment [3] it was -3.93 (inactive); in experiment [4] it was -0.648 (inactive); in experiment [5] it was -0.289 (inactive).
On to `N#Cc1ccc(NN2C(C(O)c3ccc([N+](=O)[O-])cc3)C=CC3C(=O)N(c4ccccc4)C(=O)C32)cc1` (centres undefined), for which the results for the composite z-score (in experiment [1]; with XIP peptide (Xip251-270)) were 0.311 (inactive) and 0.807, respectively. Also, the z-score is 0.272 in experiment [2], -4.27 (inactive) in experiment [3], 0.446 (inactive) in experiment [4] and 0.5 (inactive) in experiment [5].
`N[C@@H](Cc1ccccc1)Cn1cc(-c2ccccc2)nn1`: the composite z-score in experiment [1] is -0.259 (inactive); in the experiment on XIP peptide (Xip251-270) it was -0.533. Moreover, the z-score is 0.942 in experiment [2], -0.823 (inactive) in experiment [3], 0.201 (inactive) in experiment [4] and 0.117 (inactive) in experiment [5].
`C=C(CCCC)/C(=C/C[C@H](OC(C)=O)c1ccc(CO)o1)c1cnc2ccccc2c1`: the results for the composite z-score (in experiment [1]; in the experiment on XIP peptide (Xip251-270)) were 0.0563 (inactive) and 0.515, respectively. The z-score in experiment [2] is -0.867; in experiment [3], -5.74 (inactive); in experiment [4] it was 0.0298 (inactive); in experiment [5], -0.0373 (inactive).

These data come from PubChem BioAssay.
